# Measurements as given in the supplement of paper PMC3334620.
# The full ranking holds about 33,000 sequences; the median of “E-score (-0.5 to 0.5)” is about -0.0059, and the highest 2% start at about 0.26. The list comes from a sample in which the highest values are over-represented; it also holds similar and randomly drawn sequences.
# Molecular target: T1, Cin5 (UniProt P40917)
# T1 sequence: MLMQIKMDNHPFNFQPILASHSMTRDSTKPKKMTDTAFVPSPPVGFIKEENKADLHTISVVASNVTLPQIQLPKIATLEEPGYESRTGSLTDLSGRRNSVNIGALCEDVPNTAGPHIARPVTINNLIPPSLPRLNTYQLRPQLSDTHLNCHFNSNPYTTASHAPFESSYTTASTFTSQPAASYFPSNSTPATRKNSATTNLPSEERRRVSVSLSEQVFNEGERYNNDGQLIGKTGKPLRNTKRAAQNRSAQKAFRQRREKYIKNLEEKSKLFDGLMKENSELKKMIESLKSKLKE
# Assay: PBM E-score (8-mer binding enrichment) (E-score (-0.5 to 0.5)); higher = stronger / more preferred TF binding
# Conditions: protein concentration: 100 nM; construct: GST-full length
# Summary of the method: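 Each ungapped eight-base word and its reverse complement, pooled, received an E-score from the Universal PBM Analysis Suite. Underlying scans, normalised with masliner, recorded fluorescent anti-GST bound to GST-tagged yeast transcription factors. These were applied at about 100-200 nM to universal all-10-mer Agilent arrays double-stranded by primer extension.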
row,Sequence,PBM E-score
1,GGATGCAA,-0.0522
2,AAATGTAT,0.276
3,ACGCTTAT,0.101
4,CTCCAGGA,-0.221
5,ACATATTA,0.266
6,ATGATAAA,0.188
7,CCATAATA,0.226
8,ACTAATAC,0.26
9,AGAGCCTG,-0.163
10,CTAACTAA,0.15
11,AGTCAACT,-0.157
12,ACTTACTA,0.108
13,GTTAATCA,0.239
14,AAATGAGA,0.128
15,CATATTGA,0.0883
16,ATTCCGCA,-0.0146
17,GTTATGTA,0.276
18,ATTCATTG,0.116
19,AGCAAGCT,-0.156
20,GGGCGGTA,-0.169
21,GTATCACA,0.154
22,ACCACAGT,0.181
23,ATCTCGCG,0.266
24,AGCTTACC,0.226
25,TCAGATAA,0.184

row,Sequence,PBM E-score
1,ACACATAG,-0.0306
2,AACATTAC,0.148
3,AACCTAGG,-0.0368
4,TCAGGCAA,-0.0467
5,GATGTCAA,0.0458
6,CCAGATTA,0.225
7,AACTCGAT,0.15
8,AAGCTACC,0.106
9,ATATAGAT,0.207
10,CGTGGAAG,0.129
11,ATAAATAA,0.321
12,GACTGAAA,-0.0204
13,GAATGATA,0.291
14,CTATTATA,0.142
15,ATTAGTTG,0.241
16,CAAGTCTA,-0.202
17,CGTGGAAA,0.28
18,CCGCACAG,-0.0131
19,CCGAGGAG,-0.213
20,AGGGCCCC,-0.322
21,CTTATTCA,0.142
22,ATAGACGC,0.122
23,CTATTGAG,0.144
24,CCTGCAGG,-0.134
25,ACCTATAC,0.0459

row,Sequence,PBM E-score
1,AATAGTAC,0.05
2,AAACATGA,0.131
3,AGGGTGCA,-0.148
4,CTGGGAAG,-0.0869
5,TGAACAAA,0.217
6,CAATTAAC,0.134
7,AACCCCTT,-0.0504
8,TAAGCGTA,0.126
9,TACCCATA,0.0256
10,CTAATCCA,0.219
11,ACGGCAAA,0.0612
12,ATCGCCCA,-0.11
13,AACGATGT,0.0581
14,ACATCATA,0.258
15,GCCGCTCC,-0.305
16,TAAGCAGA,0.306
17,CCCCGCGA,0.05
18,CGTTCAAA,-0.0884
19,CGCCCCAC,0.131
20,AATTAGTG,0.188
21,CATATTAC,0.287
22,AAATTATG,0.24
23,GTACTCGA,0.0237
24,CACTGCAG,-0.0359
25,ATAGATTG,0.224

row,Sequence,PBM E-score
1,AATACAAT,0.154
2,ATGTTGTG,0.151
3,AGAAACCA,0.123
4,GCACTGAA,-0.0379
5,ATACAACG,0.174
6,CGCCTCTC,-0.34
7,GGCAACTA,0.0726
8,ATCGACTG,0.101
9,AGTTCCGA,0.123
10,TACTGAAA,0.267
11,AGGCGGCG,-0.0941
12,AAATTAGG,0.102
13,CATAATTA,0.308
14,AACAAATA,0.278
15,ACCAGGGG,-0.265
16,AGTAAGCC,0.216
17,CAGATTCC,-0.0124
18,AACACTCA,0.182
19,ATTCTTCG,0.138
20,CTCCGCTA,-0.116
21,GATTACTA,0.387
22,GGCAAAAA,0.202
23,ACTAATAT,0.234
24,TATTAATA,0.297
25,ATAGTTGA,0.121

row,Sequence,PBM E-score
1,ACGTCATC,0.259
2,AAATAATT,0.301
3,CGGTACTC,-0.161
4,AATACGTG,-0.0461
5,AATAATAT,0.356
6,CTCGACGC,0.0204
7,ACGGCAAT,0.273
8,GTTACTAA,0.168
9,CTAAATTC,0.0709
10,ATAAAGTA,0.264
11,ATTGAATA,0.277
12,AATAATTC,0.261
13,CTGACTTA,0.298
14,ATTTACGC,0.0814
15,ATAAGCAC,0.175
16,ATAATCTA,0.242
17,CTAGCTAA,0.0272
18,CTCACGCC,-0.0928
19,ATGTGAGC,-0.0106
20,AGGTCGAC,0.102
21,CTGATGAA,0.0259
22,ACGCTTAG,0.0472
23,GATAAATA,0.245
24,ATGGAACA,-0.0505
25,GTTAGATA,0.113

row,Sequence,PBM E-score
1,CCATAAAC,-0.114
2,ATTAGGTC,0.271
3,CCCAGTAA,0.0641
4,GCCTCAAA,0.0112
5,CTACGAGC,-0.108
6,AGATAACT,0.159
7,CATTATGA,0.13
8,CCATATTA,0.169
9,GAGGTCCA,-0.14
10,CTGTAAGA,-0.00022
11,AGCTTATC,0.204
12,ATACAATC,0.162
13,GGTACGTA,-0.032
14,ATTAAATC,0.205
15,AACCCTAT,0.107
16,GAGTCGAC,0.063
17,GACGCATC,0.00795
18,CGGTTGCA,-0.146
19,CAAGTTAC,0.104
20,CCATAAGA,0.118
21,CGGACTTC,-0.131
22,ATGCGCAT,0.332
23,ATGACATC,0.248
24,CCCCATCC,0.00185
25,ATAGTTGC,0.272

row,Sequence,PBM E-score
1,ATACTTCA,0.129
2,GTGTAAGA,0.0309
3,GTGACTTA,0.0722
4,AATGCATA,0.116
5,ATTCCACG,0.0808
6,TAATTACA,0.259
7,CAATAATA,0.276
8,AAGACCAC,-0.205
9,AAAATCAG,0.00782
10,GAATAATC,0.221
11,CAAAAATA,0.277
12,ATAATAGA,0.221
13,CTTACCAC,0.0364
14,AGGCCAGA,-0.0898
15,ATAATTAT,0.341
16,CCTTAACG,-0.0146
17,ACGGCAAG,-0.0312
18,ATTAATTG,0.193
19,GGCTGTAA,-0.129
20,GAGCGGGA,-0.0794
21,ACTACGTC,0.00455
22,ATAATTAC,0.365
23,AGCTGAAG,0.0392
